Assay results published in the supplement of paper PMC13380429.

Test system: Vero E6 infected with SARS-CoV-2
Assay: inhibition of SARS-CoV-2 cytopathic effect; higher = more antiviral protection, active = above 15
Details: 48 h

Measured: inhibition of SARS-CoV-2 cytopathic effect

O=C(O)/C=C/c1ccc(-c2ccc(O)c(C34CC5CC(CC(C5)C3)C4)c2)cc1 [adarotene]
inactive: 1 nM -0.41% | 8.33 nM -0.4% | 100 nM 0.7% | 833.33 nM -4.11% | 10000 nM -6.23%

C[n+]1ccccc1C=NO [pralidoxime]
inactive: 1 nM 1.86% | 8.33 nM 0.25% | 100 nM 0.14% | 833.33 nM 0.94% | 10000 nM 1.11%

NNC(=O)CSc1nc2scc(-c3ccccc3)c2c(=O)n1-c1ccccc1
inactive: 1 nM -1.69% | 8.33 nM 1.94% | 100 nM -0.83% | 833.33 nM -2.58% | 10000 nM -1.58%

C#C[C@]1(O)CC[C@H]2[C@@H]3CCC4=Cc5oncc5C[C@]4(C)[C@H]3CC[C@@]21C [danazol]
inactive: 1 nM 2.48% | 8.33 nM -0.9% | 100 nM 1.74% | 833.33 nM 3.55% | 10000 nM 6.39%

CCOC1O[C@H]([C@@H](COCc2ccccc2)OCc2ccccc2)[C@H](OCc2ccccc2)[C@H]1O (stereo not given in full) [tribenoside]
inactive: 1 nM -7.21% | 8.33 nM -1.54% | 100 nM -0.86% | 833.33 nM 0.08% | 10000 nM 1.9%

Cc1ccc(Cl)cc1N(CC(=O)Nc1c(F)cccc1F)S(C)(=O)=O
inactive: 1 nM 2.5% | 8.33 nM -2.01% | 100 nM -1.24% | 833.33 nM 0.27% | 10000 nM -0.21%

O=C(O)Cc1cccc2c(=O)cc(-c3ccccc3)oc12 [mitoflaxone]
inactive: 1 nM 1.27% | 8.33 nM 0.65% | 100 nM 1.42% | 833.33 nM 1.5% | 10000 nM 0.08%
